Laboratory results reported in PubChem BioAssay (NCI).
“And” between values parts separate entries of the source, which are not always exact repeats. Identical values can stand only once. About 83,000 compounds went through this panel and 20% of them were active in at least one assay; those are over-represented in the sample as a whole.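 Assay: single dose, 48 h. Readout: percent growth (0 = no net growth; negative = cell death). Active: <10.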 The source made the active and inactive calls.

Tests used:
Assay in all cases: NCI-60 one-dose screen, 48 h (100 = growth as untreated, 0 = no growth, -100 = all killed)
Details in all cases: 10 µM unless noted
SK-MEL-2 melanoma = tested on: SK-MEL-2 melanoma
EKVX NSCLC = tested on: EKVX NSCLC
SN12C renal = tested on: SN12C renal
UO-31 renal = tested on: UO-31 renal
TK-10 renal = tested on: TK-10 renal
ACHN renal = tested on: ACHN renal
CAKI-1 renal = tested on: CAKI-1 renal
A498 renal = tested on: A498 renal
CCRF-CEM leukemia = tested on: CCRF-CEM leukemia
MOLT-4 leukemia = tested on: MOLT-4 leukemia

Row | Compound | growth (SK-MEL-2 melanoma) | growth (EKVX NSCLC) | growth (SN12C renal) | growth (UO-31 renal) | growth (TK-10 renal) | growth (ACHN renal) | growth (CAKI-1 renal) | growth (A498 renal) | growth (CCRF-CEM leukemia) | growth (MOLT-4 leukemia)
1 | Cc1ccc(NC(=S)N/C=C(\c2ccccc2)S(=O)Cc2ccccc2)c(C)c1 (stereo not given) | 103% (inactive) | 86.7% (inactive) | 98.9% (inactive) | 80.2% (inactive) | 109% (inactive) | 103% (inactive) | 87.5% (inactive) | 103% (inactive) | 97.3% (inactive) | 94.3% (inactive)
2 | C/C(CC(C)C)=N/NC(N)=S | 107% (inactive) | 59.6% (inactive) | 87.2% (inactive) | 62.1% (inactive) | 105% (inactive) | 98.3% (inactive) | 104% (inactive) | 87.6% (inactive) | 43.8% (inactive) | 52.1% (inactive)
3 | CC(NC(=O)CCl)c1ccccc1 (stereo not given) | 104% (inactive) | 99% (inactive) | 110% (inactive) | 98.8% (inactive) | 98.8% (inactive) | 106% (inactive) | 101% (inactive) | 83.9% (inactive) | 105% (inactive) | 101% (inactive)
4 | Cc1ccc(S(=O)(=O)n2ccnc2)cc1 | 96.7% (inactive) | 90.7% (inactive) | 107% (inactive) | 89.9% (inactive) | 93% (inactive) | 104% (inactive) | 75.3% (inactive) | 96.5% (inactive) | 120% (inactive) | 138% (inactive)
5 | COC(=O)c1nc(=S)[nH]c(C(=O)OC)c1C(=O)c1ccccc1 | 104% (inactive) | 107% (inactive) | 99.2% (inactive) | 85.3% (inactive) | 113% (inactive) | 101% (inactive) | 87% (inactive) | 114% (inactive) | 103% (inactive) | 112% (inactive)
6 | S=c1nn[nH]n1C1CCCCC1 | 129% (inactive) | 106% (inactive) | 105% (inactive) | 100% (inactive) | 118% (inactive) | 109% (inactive) | 108% (inactive) | 87.5% (inactive) | 93.9% (inactive) | 115% (inactive)
7 | CC(O)CCNC(c1ccccc1)C(O)c1ccccc1 (stereo not given) | 99.4% (inactive) | 115% (inactive) | 108% (inactive) | 92.9% (inactive) | 106% (inactive) | 109% (inactive) | 104% (inactive) | 103% (inactive) | 93.7% (inactive) | 102% (inactive)
8 | CCC(=O)Oc1ccc(OCc2ccccc2)cc1 | 123% (inactive) | 97.2% (inactive) and 105% (inactive) | 110% (inactive) and 81.6% (inactive) | 45.6% (inactive) and 30.4% (inactive) | 92.1% (inactive) | 18.4% (inactive) and 13.3% (inactive) | 61.2% (inactive) and 3.23% (active) | 120% (inactive) and 93.1% (inactive) | 62.9% (inactive) and 63.6% (inactive) | 74.4% (inactive) and 75.2% (inactive)
9 | O=C(OCc1ccccc1)c1ccccc1 | 126% (inactive) and 87.8% (inactive) | 101% (inactive) and 104% (inactive) | 93.2% (inactive) and 117% (inactive) | 107% (inactive) and 64.8% (inactive) | 105% (inactive) and 102% (inactive) | 111% (inactive) and 98.1% (inactive) | 99.7% (inactive) and 90.2% (inactive) | 88.6% (inactive) and 81.3% (inactive) | 104% (inactive) | 102% (inactive) and 83.3% (inactive)
10 | CC1CC(O)CC(C)(C)C1.CC1CC(O)CC(C)(C)C1.CC1CC(O)CC(C)(C)C1.CC1CC(O)CC(C)(C)C1.[Ti] (stereo not given) | 93.9% (inactive) | 93.6% (inactive) | 82% (inactive) | 79% (inactive) | 104% (inactive) | 111% (inactive) | 94.9% (inactive) | 106% (inactive) | 112% (inactive) | 98.8% (inactive)
11 | O=C1Cc2ccccc2C(=O)N1 | 92.4% (inactive) | 99.2% (inactive) | 96.7% (inactive) | 75.5% (inactive) | 91% (inactive) | 82.1% (inactive) | 77% (inactive) | 103% (inactive) | 41.1% (inactive) | 69.8% (inactive)
